Here are results for 15 sequences from the supplement of paper PMC6555819.

Assay in all cases: PBM binding z-score (relative to random genomic background probes); higher = stronger binding; sequences stand for … in GC…GCGATTGACAGCGTAGAATGAAGG
Assay [1] concerns RARb homodimer (NR concentration 270 nM). Summed up: (§1)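 Each nuclear receptor dimer, without ligand, was incubated for 1 h on custom Agilent 4×180K protein-binding microarrays. Binding was detected with antibodies against each partner (one per run), and scanned fluorescence was regression-normalized. The binding z-scores are referenced to random human genomic background probes.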

Assay [2] concerns RARg:RXRa (NR concentration 270 nM, RXRa partner concentration 90 nM). In a few lines: as §1
Assay [3] deals with RARg homodimer (NR concentration 270 nM). In a few lines:
as §1

Assay [4] concerns RXRa DBDmut IVT, anti-RXR (DBD mutation: RXRa K156A/R161A, NR concentration 90 nM). In a few lines: as §1
The test system of assay [5] is RXRa homodimer (NR concentration 180 nM). In a few lines:
as §1

For assay [6], the system named is THRa:RXRa (NR concentration 90 nM, RXRa partner concentration 90 nM). In a few lines:
as §1

For assay [7], the system named is THRa homodimer (NR concentration 90 nM). Summed up:
as §1

Assay [8] has as its system VDR homodimer (NR concentration 270 nM). Summed up: as §1

As to TCGAGTAGGTTAGTCGGGTCATTCAGCCAACATA, the PBM binding z-score in assay [1] amounted to 2.2; in assay [2], 1.93; in assay [3], 1.5; in assay [4] it was 0.747; in assay [5], 2.1; in assay [6] it was 3.06. Moreover, the PBM binding z-score is 1.48 in assay [7] and 2.35 in assay [8].
For GCTGCTAGGTCAGGTTGGTCAGGTAACGGGTACG, the PBM binding z-score in assay [1] was found to be 2.89; in assay [2], 2.59; in assay [3], 3.55; in assay [4], 0.37; in assay [5] it was 1.06; in assay [6], 2.32. The PBM binding z-score is 2.02 in assay [7] and 0.789 in assay [8].
Turning to CCTTACGGGTCACGAGGTGATAGCACGACGAGCG, the PBM binding z-score in assay [1] worked out at 3.52; in assay [2], 5.58; in assay [3] it was 5.46; in assay [4], 1.66; in assay [5], 6.44; in assay [6], 3.48. In addition, the results for the PBM binding z-score in assay [7] and in assay [8] were 0.888 and 1.15, respectively.
As for CCTAGTAGTTGACCATAAGGGCAACCGAAGCTCG, the PBM binding z-score in assay [1] is 2.08; in assay [2], 1.13; in assay [3] it was 0.854; in assay [4], -0.02; in assay [5], 0.613; in assay [6], 1.81. Further, the PBM binding z-score was found to be 1.16 in assay [7] and 0.728 in assay [8].
On to AGAATGAGGTTACCAAAGATCAGGCAAACGCTTG, for which the PBM binding z-score in assay [1] worked out at 0.854; in assay [2], 1.97; in assay [3] it was 1.63; in assay [4], 1.16; in assay [5] it was 2.65; in assay [6] it was 2.84. Also, the PBM binding z-score is 0.538 in assay [7] and -0.192 in assay [8].
With CCTGCTAGGTCAATGATCAGCTAAAGCAGCTCGC, the PBM binding z-score in assay [1] was 2.32; in assay [2] it was 3.18; in assay [3], 4.16; in assay [4], 1.82; in assay [5], 1.83; in assay [6] it was 1.99. The PBM binding z-score is -0.185 in assay [7] and -0.421 in assay [8].
On to ACTATTAGTTGAGACGAGGGCAACCAATAGGTTG, for which the PBM binding z-score in assay [1] was found to be 1.29; in assay [2], 0.956; in assay [3], 0.987; in assay [4], 0.665; in assay [5] it was 0.753; in assay [6], 2.89. Moreover, the PBM binding z-score is 0.217 in assay [7] and 0.676 in assay [8].
For TCGAGTAGGTTCGTCGGGGCATTCAGCCAACATA, the PBM binding z-score is 0.49 in assay [1]; 0.1 in assay [2]; -0.361 in assay [3]; 2.31 in assay [4]; 0.365 in assay [5]; 0.871 in assay [6]. Moreover, the values for the PBM binding z-score in assay [7] and in assay [8] were 0.192 and 2.33, respectively.
On to ATATGTAGGTTTTCGGGTCATTCAGTTTGCGCAT, for which the PBM binding z-score in assay [1] came out at 2.88; in assay [2], 2.43; in assay [3], 1.72; in assay [4], 1.88; in assay [5], 3.57; in assay [6], 3.89. The PBM binding z-score in assay [7] came to 4.22; in assay [8], 4.55.
CGAACTAGGTCATCCAGGACAGTGAGTACATTGA: the PBM binding z-score in assay [1] was found to be 3.03; in assay [2], 4.04; in assay [3], 5.08; in assay [4] it was 2.58; in assay [5], 3.02; in assay [6] it was 3.65. Further, the PBM binding z-score in assay [7] was determined as 2.14; in assay [8], 4.1.
With GCTAGTTGGTCAGTAAAAGGTCACCCACCGGTCG, the PBM binding z-score in assay [1] was 5.12; in assay [2] it was 5.56; in assay [3], 4.94; in assay [4], -0.12; in assay [5], 5.13; in assay [6], 3.42. Further, the PBM binding z-score was 1.89 in assay [7] and 1.26 in assay [8].
On to CTCGAAAGGTCGGTTGAGGTGAGCATACGGATAA, for which the PBM binding z-score in assay [1] came out at 2.57; in assay [2], 3.04; in assay [3], 2.99; in assay [4] it was 0.598; in assay [5], 2.33; in assay [6], 5.04. Besides, the PBM binding z-score came out at 1.56 in assay [7] and 0.64 in assay [8].
As to CCTACTGGGCCATCAGGTCGTTGATATCAACGTT, the PBM binding z-score stood at 0.879 in assay [1]; 0.238 in assay [2]; 0.401 in assay [3]; 0.0318 in assay [4]; 0.133 in assay [5]; 1.42 in assay [6]. Further, the PBM binding z-score is 1.06 in assay [7] and 0.424 in assay [8].
In the case of CGAACTAGGTCATCCAGGAGAGTGAATACATTGA, the PBM binding z-score in assay [1] worked out at 2.87; in assay [2] it was 3.87; in assay [3], 4.68; in assay [4], 2.19; in assay [5], 2.84; in assay [6], 2.93. Further, the results for the PBM binding z-score in assay [7] and in assay [8] were 0.976 and 0.755, respectively.
Consider CCGAGTAGGTTATGGGGCAATCAGGCAACGGTGA, for which the PBM binding z-score in assay [1] was 1.16; in assay [2], 0.738; in assay [3], 0.689; in assay [4] it was -0.315; in assay [5], 0.867; in assay [6], 0.602. Further, the results for the PBM binding z-score in assay [7] and in assay [8] were 0.263 and 0.0803, respectively.
